Data from PubChem BioAssay AID1159580 (chemical genetic matrix, 2015).
The whole screen tested about 5,500 compounds, of which about 2,000 (36%) were called active. Not shown: some 18% with an inconclusive outcome. Cut-off read from the data, not from the text of the source: active = normalized growth mostly below about 0.91 (no sharp cut-off); inconclusive = no clear call, values can overlap the other calls; inactive = mostly above about 0.92. The list shows a part of the results.

Assay: chemical genetic growth profiling, strain panel (AID 1159580);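 note: tested at 20 µM; growth read once vehicle control cultures reached saturation at 30 °C; 1 = growth at the plate median or of vehicle wells; lower values mean less growth of the strain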
Settings: S. cerevisiae deletion strains, growth OD

Measured: normalized growth

CC1=NN=C(c2ccc(N)cc2)c2cc3c(cc2C1)OCO3
inactive: locus YAL013W, strain DEP1, stronger effect = lower value 0.989 | locus YAL040C, strain CLN3, stronger effect = lower value 0.968 | locus YCL061C, strain MRC1 (second series), stronger effect = lower value 0.991 | locus YDR363W, strain ESC2, stronger effect = lower value 0.986 | locus YER002W, strain NOP16, stronger effect = lower value 0.967 | locus YMR263W, strain SAP30, stronger effect = lower value 0.996 | locus YMR307W, strain GAS1, stronger effect = lower value 1 | locus YNL128W, strain TEP1, stronger effect = lower value 0.983 | locus YNL153C, strain GIM3, stronger effect = lower value 0.957 | locus YNL175C, strain NOP13, stronger effect = lower value 0.968 | locus YNL197C, strain WHI3, stronger effect = lower value 0.964 | locus YNL224C, strain SQS1, stronger effect = lower value 0.989 | locus YOR083W, strain WHI5 (second series), stronger effect = lower value 0.936 | locus YPL055C, strain LGE1, stronger effect = lower value 0.984

Cc1nnc2n1N=C(c1ccc(CC(C)C)cc1)C(C)S2 (stereo not given)
inactive: locus YAR019C, strain CDC15, stronger effect = lower value 0.971 | locus YBL105C, strain PKC1, stronger effect = lower value 0.975 | locus YBR135W, strain CKS1, stronger effect = lower value 0.964 | locus YBR136W, strain MEC1, stronger effect = lower value 0.975 | locus YBR160W, strain CDC28, stronger effect = lower value 0.978 | locus YDL017W, strain CDC7, stronger effect = lower value 0.982 | locus YDL028C, strain MPS1, stronger effect = lower value 0.972 | locus YDL101C, strain DUN1, stronger effect = lower value 0.965 | locus YDL108W, strain KIN28, stronger effect = lower value 0.97 | locus YDL132W, strain cdc53, stronger effect = lower value 0.972 | locus YDL214C, strain PRR2, stronger effect = lower value 0.98 | locus YDR052C, strain DBF4, stronger effect = lower value 0.977 | locus YDR054C, strain cdc34, stronger effect = lower value 0.973 | locus YDR226W, strain ADK1, stronger effect = lower value 0.966 | locus YDR477W, strain SNF1, stronger effect = lower value 0.975 | locus YER123W, strain YCK3, stronger effect = lower value 0.941 | locus YER133W, strain GLC7, stronger effect = lower value 0.972 | locus YFL009W, strain cdc4, stronger effect = lower value 0.971 | locus YFL029C, strain CAK1, stronger effect = lower value 0.971 | locus YFR003C, strain YPI1, stronger effect = lower value 0.978 | locus YFR019W, strain FAB1, stronger effect = lower value 0.986 | locus YFR028C, strain CDC14, stronger effect = lower value 0.969 | locus YGR040W, strain KSS1, stronger effect = lower value 0.979 | locus YGR052W, strain FMP48, stronger effect = lower value 1.05 | locus YGR092W, strain DBF2, stronger effect = lower value 0.971 | locus YHR030C, strain SLT2, stronger effect = lower value 1.08 | locus YHR079C, strain IRE1, stronger effect = lower value 1.05 | locus YHR082C, strain KSP1, stronger effect = lower value 1.05 | locus YHR205W, strain SCH9, stronger effect = lower value 0.977 | locus YIL147C, strain SLN1, stronger effect = lower value 0.964 | locus YJL095W, strain BCK1, stronger effect = lower value 1.06 | locus YJL128C, strain PBS2, stronger effect = lower value 0.931 | locus YJL157C, strain FAR1, stronger effect = lower value 0.983 | locus YJR016C, strain ILV3, stronger effect = lower value 0.98 | locus YJR066W, strain TOR1 (second series), stronger effect = lower value 0.971 | locus YJR066W, strain TOR1, stronger effect = lower value 1.07 | locus YKL048C, strain ELM1, stronger effect = lower value 0.979 | locus YKL067W, strain YNK1, stronger effect = lower value 0.98 | locus YKL101W, strain HSL1, stronger effect = lower value 0.985 | locus YKL193C, strain SDS22, stronger effect = lower value 0.972 | locus YKL203C, strain TOR2, stronger effect = lower value 1.04 | locus YLR113W, strain HOG1, stronger effect = lower value 0.973 | locus YLR133W, strain CKI1, stronger effect = lower value 0.985 | locus YLR403W, strain SFP1, stronger effect = lower value 0.965 | locus YML070W, strain DAK1, stronger effect = lower value 0.968 | locus YMR001C, strain CDC5, stronger effect = lower value 0.974 | locus YMR205C, strain PFK2 (second series), stronger effect = lower value 0.986 | locus YMR277W, strain FCP1, stronger effect = lower value 0.975 | locus YNL006W, strain LST8, stronger effect = lower value 0.986 | locus YNL020C, strain ARK1, stronger effect = lower value 0.997 | locus YNL161W, strain CBK1, stronger effect = lower value 0.977 | locus YNL183C, strain NPR1, stronger effect = lower value 1.05 | locus YNL207W, strain RIO2, stronger effect = lower value 0.98 | locus YNL222W, strain SSU72, stronger effect = lower value 0.97 | locus YNL307C, strain MCK1 (second series), stronger effect = lower value 0.97 | locus YOL078W, strain AVO1, stronger effect = lower value 0.977 | locus YOL136C, strain PFK27, stronger effect = lower value 0.975 | locus YOR061W, strain CKA2, stronger effect = lower value 0.972 | locus YOR119C, strain RIO1, stronger effect = lower value 0.982 | locus YOR231W, strain MKK1, stronger effect = lower value 1.04 | locus YOR329C, strain SCD5, stronger effect = lower value 0.98 | locus YPL031C, strain PHO85, stronger effect = lower value 0.983 | locus YPL153C, strain RAD53, stronger effect = lower value 0.956 | locus YPL204W, strain HRR25, stronger effect = lower value 0.96 | locus YPL209C, strain IPL1, stronger effect = lower value 0.98 | locus YPL256C, strain CLN2, stronger effect = lower value 1.02 | locus YPR025C, strain CCL1, stronger effect = lower value 0.969 | locus YPR106W, strain ISR1, stronger effect = lower value 0.979 | locus YPR111W, strain DBF20, stronger effect = lower value 0.967 | strain NNK1, stronger effect = lower value 0.978 | strain TSCII, stronger effect = lower value 0.972
